Results with a measured potency or affinity are listed apart. Records with an inconclusive call do not appear. Calls of active or inactive are those of the source.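 Rule for the calls: active = raises choline transporter activity at one or more tested doses and gives a fitted dose-response curve; inconclusive = no clear call, values can overlap the other calls; inactive = no choline transporter activation at any dose, or no curve.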
Each compound was assayed against High affinity choline transporter 1 (Homo sapiens) (UniProt Q9GZV3) (assay: CHT activators, dose response, cell-based, 10-point CRC, membrane potential dye (AID 602376)). Details: HEK293-CHT, choline-induced membrane potential dye, cells express CHT LV-AA mutant; series mostly up to 67 µM; percent activation: at the top concentration.
Sequence of High affinity choline transporter 1 (Homo sapiens) (Q9GZV3 whole entry, looked up): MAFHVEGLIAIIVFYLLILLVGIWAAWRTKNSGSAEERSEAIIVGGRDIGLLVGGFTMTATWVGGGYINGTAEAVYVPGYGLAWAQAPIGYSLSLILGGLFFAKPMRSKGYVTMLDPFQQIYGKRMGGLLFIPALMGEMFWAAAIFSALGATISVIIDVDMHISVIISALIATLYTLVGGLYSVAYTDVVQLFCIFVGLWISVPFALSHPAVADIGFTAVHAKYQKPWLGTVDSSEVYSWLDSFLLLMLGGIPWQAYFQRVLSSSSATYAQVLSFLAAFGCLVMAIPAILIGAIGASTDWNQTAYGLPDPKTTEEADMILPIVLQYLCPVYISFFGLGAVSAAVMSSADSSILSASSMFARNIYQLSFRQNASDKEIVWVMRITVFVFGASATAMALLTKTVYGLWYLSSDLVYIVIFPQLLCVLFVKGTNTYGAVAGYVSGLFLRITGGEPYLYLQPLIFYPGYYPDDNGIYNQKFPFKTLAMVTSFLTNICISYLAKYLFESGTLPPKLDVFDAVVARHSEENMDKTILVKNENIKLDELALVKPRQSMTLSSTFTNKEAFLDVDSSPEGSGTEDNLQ

Percent activation, inactive:
Cc1cccc2cc3c(N)c(C(=O)N4CCc5ccccc54)sc3nc12 133%, CCc1cccc(OCCn2nc(C(=O)O)c3ccccc3c2=O)c1 64.3%, Cc1nc(N(C)Cc2ccccc2)c2c(C)c(C)sc2n1 16.8%, CCOC(=O)c1c(C)n(-c2ccccc2)c2ccc(OCCN(C)C)cc12 34.4%, CCOC(=O)c1cc2c(=O)n3ccccc3nc2n(CC2CCCO2)c1=NC(=O)/C=C/c1ccccc1 (centres undefined) 37.3%, CCC(=O)N(CCC(c1ccc(C)cc1)c1ccco1)Cc1ccco1 (centres undefined) 76.7%, C=CCN1C(c2ccc(OCC)cc2)=CS/C1=C(\C#N)c1nnc2n1CCCCC2 94.7%, COC(=O)c1ccccc1NC(=O)CN1CCN(C23CC4CC(CC(C4)C2)C3)CC1 74.9%, CCOC(=O)c1c(NC(=O)CSc2nc3ccccc3o2)sc(C(C)=O)c1C 86.3%, O=C1CCC(C(=O)N(Cc2cccs2)C2(C(=O)NC3CCCCC3)CCCCC2)N1 (centres undefined) 73.7%, Clc1ccc(CN2C3=NCCN3c3ccccc32)cc1Cl 76.6%, FC(F)(F)COc1nc(OCC(F)(F)F)nc(N2CCN(c3ccccc3)CC2)n1 69.1%, CCOC(=O)C1(CCc2ccccc2)CCN(Cc2cc(OC)c(OC)cc2OC)CC1 86.5%, CC(C)CCNC(=O)/C=C/c1ccc(Br)cc1 53%, CN1CCN(Cc2nc3ccccc3c(=O)n2Cc2nc(-c3ccccc3F)cs2)CC1 37.2%, CCc1ccc(C(O)(CNCc2ccccc2)c2ccccc2)cc1 (centres undefined) 153%, CCOc1cc(NC(=O)c2ccco2)c(OCC)cc1NC(=O)c1ccco1 66.1%, Nc1sc(-c2ccccc2)n[n+]1Cc1cccc2cccnc12 135%, COc1ccc(-c2csc3nc(C)nc(N4CCCCC4)c23)cc1OC 54.9%, CCC(C)(C)C1CCc2nc3ccccc3c(C(=O)OC(C)C(=O)Nc3c(C)n(C)n(-c4ccccc4)c3=O)c2C1 (centres undefined) 61.3%, O=C(c1ccco1)N(CCC(c1ccccc1)c1ccco1)Cc1ccccc1 (centres undefined) 61.2%, Cn1c(=O)c2c(nc(CN3CCCCC3)n2CCc2ccccc2)n(C)c1=O 46.7%, CCCC12CN(C(=O)c3ccc([N+](=O)[O-])cc3)CC(C)(CN(C(=O)c3ccc([N+](=O)[O-])cc3)C1)C2=O 97.7%, O=C(NCC(c1ccco1)N1CCCC1)c1ccccc1Sc1ccc(C(F)(F)F)cc1[N+](=O)[O-] (centres undefined) 51.3%, O=C1CCN(Cc2ccccc2)CCN1[C@H](COc1ccccc1)Cc1ccccc1 68.6%, Cc1cc(N2CCN(Cc3cn(C)nc3-c3ccccc3F)CC2)cc(C)n1 11.6%, C/C(=N\NC(=O)c1nnn(-c2nonc2N)c1CN1CCC(C)CC1)c1cccc(Br)c1 50.8%, CC(=O)N1CCN(c2ccccc2NC(=O)COc2cc(C)ccc2C(C)C)CC1 19.2%, CN(Cc1ccc(F)cc1)C(=O)C(c1ccccc1)c1ccccc1 74.1%, CCOC(=O)c1c(CSc2ccsc2)n(C)c2cc(Br)c(O)c(CN(C)C)c12 93.4%, Cc1cccc2c(=O)cc(C)n(CC(=O)N3CCOCC3)c12 -3.24%, Cc1ccccc1OCc1n(CC(=O)OC2CC(C)CCC2C(C)C)c2ccccc2[n+]1C (centres undefined) 202%, CCCCn1c(N)c(N(CCOC)C(=O)c2ccc(COc3ccccc3)o2)c(=O)[nH]c1=O 56.5%, COc1ccc(NC(=O)C(c2ccccc2)N2CCN(c3ccccn3)CC2)cc1Cl (centres undefined) 49.1%, CCN1C(=NCc2ccccc2)N[C@@H](c2ccccc2)[C@H](C(=O)OC)[C@H]1C 108%, CCOC(=O)c1sc2nc(SCC#N)n(CCCN3CCCC3=O)c(=O)c2c1C 0.97%, COc1cc(-c2noc(C)c2C#Cc2ccccn2)cc(OC)c1OC 67%, CCc1ccc(OCC(=O)N/N=C/c2cc([N+](=O)[O-])ccc2N2CCOCC2)cc1 61.9%, O=C(NC1CCCC1)C(c1ccsc1)N(Cc1ccco1)C(=O)Cc1cccs1 (centres undefined) 71.2%

Reference: PubChem BioAssay AID602376 (Johns Hopkins Ion Channel Center, 2012)
